FEN1 inh-1 – human FEN1 inhibition; 390,000 compounds, 0.35% hits; AID 588795; Recombinant FEN1 flap cleavage, fluorescence, 15 min; P39748; Potency, µM (highest dose often 114 µM), for the others: at the top dose activity change, negative = inhibition, hits mostly inhibitors; further: on the % scale 0 is the no-effect control and ±100 the full control effect; nearly all actives have a fitted effect of over 65% in size
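Potency values derive from four-parameter Hill fits of normalized qHTS data. The reaction used 10 nM FEN1 preincubated 15 min at room temperature with compound, then 50 nM DNA substrate, read at 0 and 15 min.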
WRN helicase inh – WRN helicase (human) inhibition; 360,000 compounds, 0.46% hits; Potency, µM (titrated, usually from 114 µM), for the others: at the top dose activity change, negative = inhibition, actives largely listed as inhibitors; WRN helicase unwinding, fluorescent forked duplex, kinetic; AID 651768; further: on the % scale 0 is the no-effect control and ±100 the full control effect; nearly all actives have a fitted effect of over 55% in size
Target sequence (Q14191 whole entry, looked up): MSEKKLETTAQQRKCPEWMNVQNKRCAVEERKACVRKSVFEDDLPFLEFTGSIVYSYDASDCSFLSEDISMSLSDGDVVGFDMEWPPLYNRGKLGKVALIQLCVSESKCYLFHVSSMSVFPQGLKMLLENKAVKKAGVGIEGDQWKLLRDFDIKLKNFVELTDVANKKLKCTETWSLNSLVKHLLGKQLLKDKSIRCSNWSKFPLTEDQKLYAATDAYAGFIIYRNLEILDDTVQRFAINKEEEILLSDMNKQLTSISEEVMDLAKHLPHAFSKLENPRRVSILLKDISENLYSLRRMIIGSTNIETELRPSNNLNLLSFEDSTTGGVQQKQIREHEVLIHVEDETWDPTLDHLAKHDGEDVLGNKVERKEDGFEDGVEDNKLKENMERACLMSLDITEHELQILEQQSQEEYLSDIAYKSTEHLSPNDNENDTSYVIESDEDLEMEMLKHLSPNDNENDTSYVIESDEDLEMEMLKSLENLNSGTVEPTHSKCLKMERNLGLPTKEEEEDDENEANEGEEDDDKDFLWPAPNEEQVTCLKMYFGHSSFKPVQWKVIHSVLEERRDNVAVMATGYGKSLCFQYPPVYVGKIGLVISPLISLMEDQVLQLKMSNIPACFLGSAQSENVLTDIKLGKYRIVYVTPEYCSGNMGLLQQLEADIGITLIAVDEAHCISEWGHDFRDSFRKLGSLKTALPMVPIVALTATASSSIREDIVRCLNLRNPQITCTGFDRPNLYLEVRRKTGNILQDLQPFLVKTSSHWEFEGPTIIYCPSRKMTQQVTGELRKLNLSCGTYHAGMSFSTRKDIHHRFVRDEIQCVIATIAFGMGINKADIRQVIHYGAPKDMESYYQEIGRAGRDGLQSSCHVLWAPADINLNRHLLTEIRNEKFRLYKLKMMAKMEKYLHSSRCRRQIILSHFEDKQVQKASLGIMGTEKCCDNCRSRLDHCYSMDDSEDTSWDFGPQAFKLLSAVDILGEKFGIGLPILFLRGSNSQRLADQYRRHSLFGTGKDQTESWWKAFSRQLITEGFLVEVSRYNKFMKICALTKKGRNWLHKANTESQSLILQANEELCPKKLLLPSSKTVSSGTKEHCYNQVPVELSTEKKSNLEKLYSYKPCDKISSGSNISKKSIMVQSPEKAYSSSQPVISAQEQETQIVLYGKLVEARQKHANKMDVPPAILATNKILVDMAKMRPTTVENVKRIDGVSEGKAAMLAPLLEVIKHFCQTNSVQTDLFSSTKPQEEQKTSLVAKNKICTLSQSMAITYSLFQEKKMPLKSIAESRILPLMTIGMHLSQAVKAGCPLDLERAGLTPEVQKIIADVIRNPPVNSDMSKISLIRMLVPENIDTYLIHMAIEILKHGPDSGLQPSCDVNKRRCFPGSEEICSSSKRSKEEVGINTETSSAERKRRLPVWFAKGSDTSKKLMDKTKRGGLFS
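WRN at 20 nM final preincubated with compound 15 min at room temperature; reaction started with 100 nM fluorophore/quencher forked duplex oligonucleotide and 2 mM ATP final. Unwinding followed kinetically by red fluorescence (ex 525, em 598 nm).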
Pol kappa inh – DNA polymerase kappa (human) inhibition | Q9UBT6 | purified Pol kappa, fluorescent DNA synthesis assay, 10 min | Potency, µM (series often up to 107 µM), for inactives: top-dose activity, negative = inhibition, most hits filed as inhibitors | 400,000 compounds, 0.53% hits; further: on the % scale 0 is the no-effect control and ±100 the full control effect
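Pol kappa 10 nM + cpd, 15 min RT; start w/ substrate 50 nM final; fluorescence kinetic read, 0 and 10 min. Neg ctrl: buffer, no enzyme.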
Pol beta inh – DNA polymerase beta (human) inhibition. P06746. Pol beta primer extension/strand displacement, fluorescence kinetic. Potency, µM (doses to about 114 µM), for the others: at the highest dose activity change, negative = inhibition, actives largely listed as inhibitors. 340,000 compounds, 1.3% hits; further: on the % scale 0 is the no-effect control and ±100 the full control effect
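Human Pol beta at 10 nM; strand-displacement substrate 50 nM final. Compound exposure 15 min at room temperature before start, reaction 10 min at room temperature.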
POLH inh – DNA polymerase eta (human) inhibition | AID 588591 | 390,000 compounds, 1.2% hits | Q9Y253 | Potency, µM (titrated, usually from 114 µM), for the others: at the top dose activity change, negative = inhibition, most hits filed as inhibitors | recombinant Pol eta, fluorescent DNA replication assay; further: on the % scale 0 is the no-effect control and ±100 the full control effect
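Fluorescent replication assay: 50 nM final substrate added after a 15 min room-temperature compound preincubation with 10 nM enzyme. Signal taken at 0 min and again at 10 min.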
Pol iota inh – inhibitors of human DNA polymerase iota. Q9UNA4. Pol iota fluorescent replication assay, 10 min. Potency, µM (highest dose often 115 µM), for inactives: at the highest dose activity, negative = inhibition, usual class: inhibitors. 390,000 compounds, 1% hits
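Fluorescent replication assay read twice, at 0 min and 10 min after adding 50 nM (final) substrate. Enzyme (10 nM) and compounds were first incubated 15 min at room temperature; enzyme-free buffer wells were negative controls.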
FEN1 inh-2 – confirmation of human FEN1 inhibitors; FEN1 flap cleavage, TAMRA/BHQ2 fluorogenic DNA substrate; Potency, µM, most hits filed as inhibitors; 880 compounds, 79% hits; shares compounds with FEN1 inh-1; AID 720498; further: nearly all actives have a fitted effect of over 60% in size
An asterisk follows results filed as active; ? = inconclusive; nt = no result given; ! = not confirmed by another sample; [ ] = another dose, or the depositor's remark. Only some compounds are listed: those with a hit (about 2.4% of all), similar ones and a draw of the others. The call rests on the fitted dose curve; in most records, active means well fitted curve in the direction sought with a large enough effect; inconclusive means small, poorly fitted or top-dose-only effect, or another doubt; inactive means no such curve, though single readings can be large; an effect the other way counts as inactive or inconclusive. Potency means the concentration at half of the fitted maximal effect.

SMILES | FEN1 inh-1 | WRN helicase inh | Pol kappa inh | Pol beta inh | POLH inh | Pol iota inh | FEN1 inh-2
Cc1ccc(NC(=O)CSc2ccc(-c3ccco3)nn2)c(C)c1 | 6.3% | -1.2%[57.1 µM] | -10.0% | 1.0% | -2.1% | 32.9% | nt
O=C(O)c1ccc(-c2ccc(/C=N/Nc3ccc([N+](=O)[O-])cc3)o2)cc1 | -18.6% | ? | -21.0% | ? | 50.1µM* | -18.4% | 84.9*
Nn1c(SCC(=O)Nc2cccc(C(F)(F)F)c2)nncc1=O | -15.7% | -3.3% | -7.9% | -12.2% | -12.1% | -22.3% | nt
O=C(NCc1ccco1)c1ccc(C(F)(F)F)cc1 | -16.4% | -5.5% | -0.2% | -5.6% | -8.5% | 9.6% | nt
CN(C)c1ccc(/C=C2/C[N+](C)(C)C/C(=C/c3ccc(N(C)C)cc3)C2=O)cc1 | ? | 20µM* | -24.9% | nt | ? | -18.6% | ?
CCC1CCCCN1CCCNC(=O)c1cc2c(Cl)nc3ccc(C)cc3c2s1 (stereo not drawn) | 89.1µM* | nt | 9.1% | -11.2% | 8.2% | -11.2% | ?
COc1cc2cc(Oc3ccc4ccc(=O)oc4c3)c(=O)oc2cc1OC(C)=O | 17.1% | 1.6% | -17.5% | 0.3% | ? | -6.1% | nt
COc1cc(NC(=O)CSc2nc(-c3ccc(C(C)C)cc3)no2)cc(OC)c1 | 5.3% | nt | 0.9% | 9.4% | -12.4% | 32.9% | nt
COc1ccc(-c2nc3c(C(=O)NCCN(C)C)cccc3c3ccccc23)cc1 | 31.6µM* | 55.9% | 0.4% | nt | 6.5% | ? | 33.8*
O=Cc1ccc(O)cc1O | 3.1% | 2.1% | -19.2% | 10.9% | -12.8% | 21.9% | nt
Cc1ccc(CN2CCOCCS2(=O)=O)cc1 | 13.2% | nt | -13.0% | nt | nt | 21.0% | nt
O=C(Nc1ccccc1-c1cn2c(CN3CCNCC3)csc2n1)c1cnc2ccccc2n1 | 28.2µM* | nt | -23.5% | nt | nt | -28.6% | 23.9*
O=S(=O)(O)c1ccc(N=Nc2ccccc2)cc1 | 12.8% | -10.4% | -5.6% | ? | -9.7% | 3.5% | nt
CCCCN(CC)CCCNC(=O)c1cc2c(-c3ccc(OC)c(OC)c3)nn(C)c2s1 | 35.5µM* | -28.5% | -23.2% | 3.55µM* | ? | ? | 33.8*
CN1CCCC1CCNc1ccc2sc3ccccc3c(=O)c2c1 (stereo not drawn) | 39.8µM* | -30.4% | -24.6% | nt | -27.8% | ? | 37.9*
COC(=O)C[C@H]1c2cc(F)ccc2S(=O)(=O)N1C1CC1 | -6.1% | nt | -9.6% | nt | nt | 26.2% | nt
Cc1cc(N/N=C/c2ccc(O)cc2)c2cccc(C)c2n1 | ? | 44.7µM* | -24.2% | 25.1µM* | ? | -24.2% | 37.9*
O=[N+]([O-])c1ccc(N/N=C/c2ccc(O)c(O)c2O)c(S(=O)(=O)N2CCOCC2)c1 | 20µM* | ? | ? | ? | ? | ? | 33.8*
CC(C)(C)n1ncc2c(=O)n(Cc3cccc(OC(F)F)c3)cnc21 | -0.6% | nt | -9.4% | nt | nt | -0.5% | nt
CC(C)Cn1c(N)c(C(=O)COC(=O)c2ccc([N+](=O)[O-])o2)c(=O)n(C)c1=O | ? | 2.0%[11.6 µM] | -11.1% | ? | ? | 26.0% | 9.53*
c1coc(C2Nc3ccccc3C3OCCC23)c1 (stereo not drawn) | 5.3% | -2.1% | -9.1% | 8.0% | -4.5% | 0.3% | nt
CCOC(=O)CC(NC(=O)c1cc2c(=O)n3cccc(C)c3nc2s1)c1ccc(OCC)c(OC)c1 (stereo not drawn) | 10.4% | nt | 3.0% | -1.2% | -8.6% | -10.8% | nt
CC(Oc1ccccc1)C(=O)OCc1cc(=O)n2nc(C(C)C)sc2n1 (stereo not drawn) | 13.5% | nt | 0.0% | -6.4% | -3.6% | 7.1% | nt
O=C(COC(=O)c1ccc([N+](=O)[O-])o1)NCCCc1ccccc1 | ? | 22.2% | -23.5% | nt | 89.1µM* | ? | 19*
Cc1nc2ccccc2c2nc3ccccc3n12 | 22.4µM* | -5.0% | -9.9% | ? | -6.6% | ? | 26.9*
SMILES | FEN1 inh-1 | WRN helicase inh | Pol kappa inh | Pol beta inh | POLH inh | Pol iota inh | FEN1 inh-2
CC(=O)c1ccc2noc(-c3ccccc3)c2c1 | 1.7% | 1.7% | 12.3% | 19.9% | -6.4% | 33.8% | nt
COc1ccccc1Nc1nc(NCCCN(C)C)nc(N)c1[N+](=O)[O-] | 56.2µM* | 79.4µM* | -18.5% | 17.8µM* | -24.1% | -21.0% | 60.1*
c1ccc(CNc2c3ccccc3nc3ccccc23)cc1 | ? | ? | -27.5% | ? | ? | ? | 10.7*
COc1ccc(CCNC(=O)COC(=O)c2ccc([N+](=O)[O-])o2)cc1 | ? | -15.4% | -9.1% | nt | ? | ? | 16.9*
CCc1ccccc1Nc1nn2c(=O)c3ccc(C(=O)NCc4ccccc4Cl)cc3nc2s1 | 12.1% | nt | -24.5% | 7.4% | 4.1% | ? | nt
CCCCNC(=O)CSc1nc2ccccc2c(=O)n1CCNC(C)=O | -2.9% | 3.3% | -8.0% | 1.1% | -13.3% | -41.0% | nt
CCN(CC)CCNC(=O)c1cc2c(-c3ccc(Cl)cc3)nn(C)c2s1 | 28.2µM* | 48.4% | -16.6% | 15.8µM* | 9.9% | ? | 37.9*
O=C(Nc1ccc(N2CCN(C(=O)c3ccccc3)CC2)cc1)c1ccc([N+](=O)[O-])o1 | -0.7% | -7.6%[11.6 µM] | -19.9% | 25.1µM* | ? | ? | 26.9*
Cc1c2c(cc3c1[nH]c1ccccc13)C=NCC2 | 50.1µM* | 13.9%[11.6 µM] | 9.2% | nt | -23.7% | 34.1% | 37.9*
C=C1C=C(C(F)F)n2ncc(C(=O)N3CCN(c4ccccc4)CC3)c2N1 | -1.1% | nt | 3.8% | nt | nt | 8.8% | nt
CC(=O)Oc1cc(OC(C)=O)c2c(c1)OC(c1ccc(OC(C)=O)c(OC(C)=O)c1)C(OC(C)=O)C2 (stereo not drawn) | nt | nt | -7.6%[60.1 µM] | nt | nt | nt | nt
OC1CCCN(Cc2ccc3ccc4cccc5ccc2c3c45)C1 (stereo not drawn) | 56.2µM* | 21.1%[57.1 µM] | -13.9% | 39.8µM* | -10.6% | ? | 42.6*
O=C(COC(=O)CCC1CCCC1)Nc1nc2c(F)c(F)c(F)cc2s1 | -16.2% | -3.8% | 0.0% | 1.3%[57.1 µM] | -11.6% | 0.1% | nt
COCCn1c(C)cc(C(=O)COC(=O)c2ccc([N+](=O)[O-])o2)c1C | ? | 0.6% | -26.2% | ? | 79.4µM* | ? | 15.1*
C[n+]1cccc(C2C(C#N)=C(N)Oc3c2ccc2ccccc32)c1 (stereo not drawn) | -23.5% | 27.6% | -23.4% | 6.8% | -14.5% | 108.8% | nt
CCOc1ccc(Nc2c3ccccc3nc3ccccc23)cc1 | 44.7µM* | ? | -15.7% | 20µM* | 0.7% | 1.1% | 42.6*
Cn1nc(-c2ccc(Cl)cc2)c2cc(C(=O)NCCN3CCOCC3)sc21 | -18.3% | 3.0% | -3.2% | -6.2% | 11.4% | ? | nt
COc1cccc2nc3c(C(=O)NCCN(C)C)cccc3cc12 | 12.6µM* | 13.5%[11.6 µM] | -45.7% | nt | ? | ? | 30.1*
